Records with an inconclusive call do not appear. Values without a mark were called inactive. Calls follow the shape of the full dose curve.
Biological target: Acetylcholinesterase (Homo sapiens) (UniProt P22303)
Assay: Acetylcholinesterase (AChE) small molecule antagonists: colormetric cell-based qHTS assay (AID 1347395); also: nearly all actives have a fitted effect of over 30% in size
Conditions: SH-SY5Y cells AChE activity, colorimetric (Ellman); series mostly up to 115 µM; activity, negative = inhibition: at the top concentration
Outline: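 AChE inhibition read colorimetrically via DTNB–thiocholine in SH-SY5Y cells. Compound 30 min, substrate 90 min, both 37 C.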
% is scaled to controls: 0 for no effect and ±100 for the full control effect.

Sequence of Acetylcholinesterase (Homo sapiens) (P22303 whole entry, looked up): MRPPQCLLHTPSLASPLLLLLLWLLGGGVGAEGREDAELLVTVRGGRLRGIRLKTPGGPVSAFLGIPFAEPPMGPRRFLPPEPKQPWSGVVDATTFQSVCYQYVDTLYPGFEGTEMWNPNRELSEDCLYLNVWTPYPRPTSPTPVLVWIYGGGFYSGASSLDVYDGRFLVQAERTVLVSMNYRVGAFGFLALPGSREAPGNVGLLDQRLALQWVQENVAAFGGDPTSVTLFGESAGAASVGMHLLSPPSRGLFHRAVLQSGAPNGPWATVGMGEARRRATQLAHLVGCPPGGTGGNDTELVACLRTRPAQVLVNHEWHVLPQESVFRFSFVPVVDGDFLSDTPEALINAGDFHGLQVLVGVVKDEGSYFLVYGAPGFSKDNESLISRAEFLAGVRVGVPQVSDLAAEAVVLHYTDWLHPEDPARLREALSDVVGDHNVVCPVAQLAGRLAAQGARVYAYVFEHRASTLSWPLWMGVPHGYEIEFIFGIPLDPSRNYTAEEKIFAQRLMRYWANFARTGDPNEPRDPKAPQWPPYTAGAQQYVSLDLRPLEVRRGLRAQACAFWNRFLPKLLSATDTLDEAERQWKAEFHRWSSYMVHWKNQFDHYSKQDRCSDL

| Compound | activity, negative = inhibition |
| --- | --- |
| CC(=O)S[C@H](C(=O)N[C@H]1Cc2ccccc2[C@H]2CCC[C@@H](C(=O)O)N2C1=O)C(C)C | 2.82% |
| CCOC(=O)OC(=O)OCC | -0.199% |
| Oc1cccc(O)c1O | -4.58% |
| Cc1ccccc1S | 3.75% [at 52.9 µM] |
| NC(=S)N/N=C/c1cccnc1 | 0.281% [at 52.9 µM] |
| C=CN1CCCCCC1=O | -0.307% |
| CC(C)NC(=O)c1ccc(C=O)cc1 | 0.505% [at 52.9 µM] |
| O=c1cc(-c2ccccc2)oc2ccc3ccccc3c12 | 3.73% |
| C#CC(O)C(CC)CCCC (centres undefined) | 6.32% |
| CCOC(=N)CC(=O)OCC | 2.11% |
| C[C@@H]1CN(c2c(F)c(F)c3c(=O)c(C(=O)O)cn(C4CC4)c3c2F)C[C@H](C)N1 | -2.8% [at 23.6 µM] |
| CCCC(CC)CCCCCCCN (centres undefined) | -1.22% |
| C=CCCCCCCCCC(=O)OCCCC | -0.606% |
| CC12CC3CC(C)(C1)CC(N)(C3)C2 | 1.55% [at 52.9 µM] |
| CC1=C2[C@H](/C=C(\C)C(=O)O)CC[C@@H](C)[C@H]2CC1 | 0.511% |
| COC(C)(C)CC(C)=O | -2.05% |
| Cc1nc(-c2ccccn2)ncc1C(=O)Nn1cc(C)c2cc(F)ccc21 | -5.25% |
| CCCCCCOC(=O)c1ccccc1 | -3.15% |
| COC(=O)CCSCCC(=O)OC | 0.714% |
| O=S(=O)(O)c1ccccc1/C=C/c1ccc(-c2ccc(/C=C/c3ccccc3S(=O)(=O)O)cc2)cc1 | -4.88% |

| Compound | activity, negative = inhibition |
| --- | --- |
| C=CC(=O)OCC1CCCO1 (centres undefined) | -0.551% |
| Nc1ccc(S(=O)(=O)O)c(N)c1 | 2.32% |
| O=C(O)c1ccccc1-c1ccc(C(F)(F)F)cc1 | 0.421% [at 52.9 µM] |
| COc1ncnc(NS(=O)(=O)c2ccc(N)cc2)c1OC | 1.42% [at 52.9 µM] |
| O=Cc1ccc(F)c(Br)c1 | 5.47% |
| CCCCCCCCCCCl | -2.97% |
| C=CC(C)C#N (centres undefined) | 1.53% |
| S=C(SSSSSSC(=S)N1CCCCC1)N1CCCCC1 | -0.568% [at 23.6 µM] |
| O=C1CC[C@@H](C(=O)O)N1 | -1.89% [at 52.9 µM] |
| CC(C)C(=O)O | 0% |
| COc1ccc(OC)c(Cl)c1 | 5.19% |
| [O-][n+]1ccc(Cl)cc1 | 1.3% |
| CCCC1CCCC(=O)O1 (centres undefined) | -4.19% |
| Cc1c[nH]c(=S)[nH]c1=O | 0.363% |
| CCCCCCCCc1ccc(S(=O)(=O)O)cc1 | 0.845% |
| O=[Si]=O | 0.177% |
| O=C1CCC(=O)N1 | -0.991% |
| Cc1ncc([N+](=O)[O-])n1CC(C)O (centres undefined) | 2.14% [at 52.9 µM] |
| CCO[Si](C)(C)OCC | -8.78% |

— PubChem BioAssay (Tox21)
